Reference: PubChem BioAssay
For some assays here: Potency and affinity values are given separately. Records with an inconclusive call do not appear. The list shows a part of the results. Active and inactive are the calls of the source. Unless noted, how the calls were made is not given here.

Assays:
[1] = cytotoxicity in PAX8-dependent RMG-1 cells, dose response, cell-based, cherry-pick (AID 687029;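 active means signal drop whose fitted half-maximal concentration is at most twice the top valid dose, in every test run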;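 further: cells exposed to compound for 96 hours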); conditions: RMG-1 viability, CellTiterGlo ATP luminescence, 96 h; series mostly up to 35 µM
[2] = cytotoxicity in IOSE-T80 ovarian epithelial cells, dose response, selectivity assay for PAX8 inhibitor project, cell-based, cherry-pick (AID 687032;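 active means fitted half-maximal concentration for viability loss no higher than twice the top valid dose, in every repeat run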;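 further: cells exposed to compound for 96 h before reading; 0% = neutral control wells and -100% = 2 µM mitoxantrone kill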); conditions: CellTiterGlo ATP luminescence, 96 h; series mostly up to 35 µM
[3] = non-specific cell cytotoxicity, dose response, cytotoxicity control for PAX8 inhibitor project, plate reader, dry powder samples (AID 743021); conditions: cell line, non-specific cytotoxicity counter-screen; series mostly up to 35 µM
[4] = IOSE-T80 ovarian epithelial cell cytotoxicity, dose response, cytotoxicity control for PAX8 inhibitor project, plate reader, dry powder samples (AID 743045); conditions: IOSE-T80 ovarian epithelial cells; series mostly up to 35 µM;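 further: 0% = neutral control median and -100% = positive control median; more negative values mean more cell killing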
[5] = A2780 ovarian cancer cell cytotoxicity, dose response, cytotoxicity control, plate reader, dry powder samples (AID 743046); conditions: series mostly up to 35 µM;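 further: 0% = neutral control wells and -100% = cytotoxic reference compound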
[6] = IGROV1 ovarian cancer cell cytotoxicity, dose response, PAX8 inhibitor project, plate reader, dry powder samples (AID 743043); conditions: series mostly up to 35 µM;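 further: more negative means fewer viable cells or more cytotoxicity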
[7] = cytotoxicity in OVCAR8 ovarian cancer cells, dose response, PAX8 project, cell-based, plate reader, dry powder samples (AID 743197); conditions: series mostly up to 35 µM
[8] = NIH:OVCAR-3 ovarian cancer cell cytotoxicity, dose response, PAX8 inhibitor project, plate reader, dry powder samples (AID 743044); conditions: NIH:OVCAR-3 ovarian cancer cell viability; max activity: at 35 µM, stronger effect = lower value unless noted; series mostly up to 50 µM
[9] = DNA binders by acridine orange displacement, dose response, counter-screen for EWS/Fli inhibitor project, biochemical, fluorescence polarization, cherry-pick (AID 720586;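 active means fitted curve reaches a 35% signal fall AC35 below twice the sample's top valid tested dose, actives reach about 48 µM in these data; inactive means the rest, including activity in the rising direction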;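 further: 0% = neutral control median and -100% = 10 µM mitoxantrone control median; lower polarization ratio signals compound binding to DNA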); conditions: salmon sperm DNA acridine orange fluorescence polarization; series mostly up to 68 µM
[10] = inhibitors of CMV-promoter luciferase reporter, dose response, counter-screen for Pax8 inhibitor project, cell-based, HEK293, luminescence, dry powder (AID 743020;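 active means signal-lowering compounds whose fitted half-maximal concentration is at or below twice the top tested dose in every run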;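 further: HEK293 cells stably expressing the CMV luciferase reporter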); conditions: SteadyGlo luminescence, 24 h; series mostly up to 35 µM
[11] = molecular target: Melanocortin receptor 4 (Homo sapiens) (UniProt P32245); experiment: MC4R antagonists, dose response, counter-screen for LGR2 antagonist project, cell-based, plate reader, cherry pick (AID 743444); conditions: MC4R-expressing cells, antagonist mode; series mostly up to 35 µM

C[C@@H]1CCCCO[C@H](CN(C)Cc2ccc(Cl)c(Cl)c2)[C@H](C)CN([C@@H](C)CO)C(=O)c2cc(NS(=O)(=O)c3ccc(Cl)cc3)ccc2O1
inactive: outcome [1] | outcome [2] | outcome [3] | outcome [4] | outcome [5]

Cc1ccc(-c2ccc([C@H]3[C@H](CO)N4CCCCN(S(=O)(=O)c5cccc(C)c5)C[C@@H]34)cc2)cc1
inactive: outcome [1] | outcome [2] | outcome [3] | outcome [4] | outcome [5]

Cc1ccc(S(=O)(=O)Nc2ccc3c(c2)C(=O)N([C@@H](C)CO)C[C@H](C)[C@@H](CN(C)C(=O)Nc2cccc4ccccc24)OCCCC[C@@H](C)O3)cc1
inactive: outcome [1] | outcome [2] | outcome [3] | outcome [6] | outcome [4] | outcome [5] | outcome [7]

C[C@H](CO)N1C[C@H](C)[C@@H](CN(C)S(=O)(=O)c2ccccc2)OCCCC[C@H](C)Oc2ccc(NS(=O)(=O)c3ccc(Cl)cc3)cc2C1=O
inactive: outcome [1] | outcome [2] | outcome [3] | outcome [6] | outcome [4] | outcome [7]

C[C@@H]1CN([C@@H](C)CO)C(=O)Cc2cc(NC(=O)Nc3ccccc3)ccc2O[C@H]1CN(C)Cc1ccc(Oc2ccccc2)cc1
inactive: outcome [1] | outcome [2] | outcome [3] | max activity [8] -64.8% | outcome [4] | outcome [5] | outcome [7]

C[C@H]1CCCCO[C@H](CN(C)C(=O)c2ccccc2)[C@@H](C)CN([C@@H](C)CO)C(=O)c2cc(NC(=O)Nc3ccc(C(F)(F)F)cc3)ccc2O1
inactive: outcome [1] | outcome [2] | outcome [3] | outcome [4] | outcome [5]

CS(=O)(=O)Nc1ccc2c(c1)[C@@H]1C[C@H](CC(=O)NCc3ccc(Oc4ccccc4)cc3)O[C@@H](CO)[C@@H]1O2
inactive: outcome [1] | outcome [2] | outcome [3] | outcome [6] | outcome [4] | outcome [5] | outcome [7]

C[C@@H]1CN([C@H](C)CO)C(=O)c2cc(NS(=O)(=O)c3ccc(F)cc3)ccc2O[C@@H](C)CCCCO[C@H]1CN(C)Cc1ccc(C(F)(F)F)cc1
inactive: outcome [1] | outcome [2] | outcome [3] | outcome [4] | outcome [5]

C[C@@H]1CN([C@@H](C)CO)C(=O)c2c(c3ccccc3n2C)-c2ccccc2CO[C@@H]1CN(C)S(=O)(=O)c1ccc(C(F)(F)F)cc1
inactive: outcome [1] | outcome [2] | outcome [3] | max activity [8] -38.5% | outcome [4] | outcome [5] | outcome [7]

C[C@@H]1CN([C@H](C)CO)C(=O)c2cc(NS(=O)(=O)c3cccs3)ccc2O[C@@H](C)CCCCO[C@@H]1CN(C)Cc1ccc(Cl)c(Cl)c1
inactive: outcome [1] | outcome [2] | outcome [3] | outcome [4]

C[C@@H]1CCCCO[C@H](CN(C)C(=O)Nc2ccc(C(F)(F)F)cc2)[C@@H](C)CN([C@@H](C)CO)C(=O)c2cc(NS(=O)(=O)c3ccc(Cl)cc3)ccc2O1
inactive: outcome [1] | outcome [2] | outcome [3] | outcome [4]

C[C@@H]1CCCCO[C@H](CN(C)Cc2ccc(C(F)(F)F)cc2)[C@H](C)CN([C@H](C)CO)C(=O)c2cc(NS(=O)(=O)c3ccc(Cl)cc3)ccc2O1
inactive: outcome [1] | outcome [2] | outcome [3] | outcome [4]

C[C@@H]1CCCCO[C@@H](CN(C)S(=O)(=O)c2ccc(Cl)cc2)[C@H](C)CN([C@H](C)CO)C(=O)c2cc(NS(=O)(=O)c3ccc(Cl)cc3)ccc2O1
inactive: outcome [1] | outcome [2] | outcome [3] | outcome [4]

COc1ccc2c3c(n(C)c2c1)[C@H](CO)N(Cc1ccccc1)CC31CCN(S(=O)(=O)c2ccc(C)cc2)CC1
inactive: outcome [1] | outcome [2] | outcome [3] | outcome [4]

C[C@@H]1CN([C@H](C)CO)C(=O)c2cc(NC(=O)Nc3ccc(F)cc3)ccc2O[C@@H](C)CCCCO[C@H]1CN(C)S(=O)(=O)c1ccccc1
inactive: outcome [1] | outcome [2] | outcome [3] | outcome [6] | outcome [4] | outcome [5] | outcome [7]

O=C(C[C@@H]1CC[C@@H]2[C@H](COC[C@@H](O)CN2C(=O)Nc2ccc(C(F)(F)F)cc2)O1)NC1Cc2ccccc2C1
inactive: outcome [1] | outcome [2] | outcome [3] | max activity [8] -24.5% | outcome [4] | outcome [5] | outcome [7]

Cc1ccc(S(=O)(=O)N(C)C[C@H]2OCCCC[C@H](C)Oc3ccc(NS(=O)(=O)c4ccc(Cl)cc4)cc3C(=O)N([C@H](C)CO)C[C@@H]2C)cc1
inactive: outcome [1] | outcome [2] | outcome [3] | outcome [4] | outcome [5]

Cc1ccc(S(=O)(=O)Nc2ccc3c(c2)C(=O)N([C@H](C)CO)C[C@@H](C)[C@@H](CN(C)CC2CCCCC2)OCCCC[C@@H](C)O3)cc1
inactive: outcome [1] | outcome [2] | outcome [3] | outcome [4]

C[C@H]1CN([C@@H](C)CO)S(=O)(=O)c2ccc(C#Cc3ccc(F)cc3)cc2O[C@H]1CN(C)C(=O)NC1CCCCC1
inactive: outcome [1] | outcome [2] | outcome [3] | outcome [6] | outcome [4] | outcome [5] | outcome [7]

COc1cccc(-c2ccc3c(c2)[C@H]2[C@H](CCN2C(=O)c2ccccc2F)[C@H](CO)N3C)c1
inactive: outcome [1] | outcome [2] | outcome [3] | outcome [4] | outcome [5]

C[C@H]1CCCCO[C@@H](CN(C)S(=O)(=O)c2ccccc2)[C@@H](C)CN([C@@H](C)CO)C(=O)c2cc(NC(=O)Nc3ccc(C(F)(F)F)cc3)ccc2O1
inactive: outcome [1] | outcome [2] | outcome [3] | outcome [4] | outcome [5]

O=C(Nc1ccccc1)N1C[C@@H]2N[C@H](C1)[C@@H]2c1ccc(/C=C/c2ccccc2)cc1
inactive: outcome [1] | outcome [2] | outcome [3] | outcome [6] | outcome [4] | outcome [7]

C[C@@H]1CN([C@H](C)CO)S(=O)(=O)c2ccc(C#Cc3ccncc3)cc2O[C@H]1CN(C)C(=O)C1CCCCC1
inactive: outcome [1] | outcome [2] | outcome [3] | outcome [6] | outcome [4] | outcome [5] | outcome [7]

CC(C)CC#Cc1ccc2c(c1)O[C@@H](CN(C)S(=O)(=O)c1ccc(F)cc1)[C@@H](C)CN([C@@H](C)CO)S2(=O)=O
inactive: outcome [1] | outcome [2] | outcome [3] | outcome [4] | outcome [5]

NC(=NCCCCCCN=C(N)/N=C(\N)Nc1ccc(Cl)cc1)/N=C(\N)Nc1ccc(Cl)cc1
inactive: outcome [1] | outcome [2] | outcome [3] | outcome [4]

C[C@H]1CCCCO[C@H](CN(C)C(=O)Nc2ccc(C(F)(F)F)cc2)[C@@H](C)CN([C@@H](C)CO)C(=O)c2cc(NC(=O)Nc3ccccc3)ccc2O1
inactive: outcome [1] | outcome [2] | outcome [3] | outcome [4]

COc1ccc(S(=O)(=O)Nc2ccc3c(c2)C(=O)N([C@@H](C)CO)C[C@H](C)[C@@H](CN(C)C(=O)Nc2ccc(C(F)(F)F)cc2)OCCCC[C@@H](C)O3)cc1
inactive: outcome [1] | outcome [2] | outcome [3] | outcome [4]

C[C@H]1CCCCO[C@H](CN(C)Cc2ccc(Cl)c(Cl)c2)[C@@H](C)CN([C@@H](C)CO)C(=O)c2cc(NC(=O)Nc3ccc(C(F)(F)F)cc3)ccc2O1
inactive: outcome [1] | outcome [2] | outcome [3] | outcome [4] | outcome [5]

Cc1noc(C)c1S(=O)(=O)Nc1ccc2c(c1)CC(=O)N([C@@H](C)CO)C[C@@H](C)[C@H](CN(C)Cc1ccc(Cl)c(Cl)c1)O2
inactive: outcome [1] | outcome [2] | outcome [3] | outcome [4] | outcome [5]

C[C@@H]1CCCCO[C@@H](CN(C)Cc2ccc(C(F)(F)F)cc2)[C@@H](C)CN([C@@H](C)CO)C(=O)c2cc(NS(=O)(=O)c3ccc(Cl)cc3)ccc2O1
inactive: outcome [1] | outcome [2] | outcome [3] | outcome [4] | outcome [5]

Cn1nnnc1Sc1ncnc2scc(-c3ccc(F)cc3)c12
inactive: outcome [1] | outcome [2] | outcome [3] | outcome [8]

C[C@@H]1CN([C@@H](C)CO)C(=O)Cc2cc(N(C)C)ccc2O[C@H]1CN(C)Cc1ccc(C(=O)Nc2ccccc2N)cc1
inactive: outcome [1] | outcome [2] | outcome [3] | outcome [4] | outcome [5]

COc1ccc(S(=O)(=O)N(C)C[C@H]2Oc3cc(C#CC4CCCC4)ccc3S(=O)(=O)N([C@@H](C)CO)C[C@@H]2C)cc1
inactive: outcome [1] | outcome [2] | outcome [3] | outcome [4]

C[C@@H]1CCCCO[C@@H](CN(C)C(=O)Nc2ccc(C(F)(F)F)cc2)[C@H](C)CN([C@H](C)CO)C(=O)c2cc(NS(=O)(=O)c3cccs3)ccc2O1
inactive: outcome [1] | outcome [2] | outcome [3] | outcome [4]

Cc1ccc(S(=O)(=O)Nc2ccc3c(c2)C(=O)N([C@@H](C)CO)C[C@H](C)[C@H](CN(C)Cc2ccc(C(F)(F)F)cc2)OCCCC[C@H](C)O3)cc1
inactive: outcome [1] | outcome [2] | outcome [3] | outcome [4] | outcome [5]

C[C@@H]1CN([C@H](C)CO)C(=O)c2cc(NS(=O)(=O)c3ccc(Cl)cc3)ccc2O[C@@H](C)CCCCO[C@H]1CN(C)S(=O)(=O)c1ccc(Cl)cc1
inactive: outcome [1] | outcome [2] | outcome [3] | outcome [4]

CCCCCCCCn1c2c(c(=N)c3c1CCC3)CCCC2
inactive: AC35 [9] | outcome [10]

Oc1c(Cl)cc(Cl)c(Cl)c1Cc1c(O)c(Cl)cc(Cl)c1Cl
inactive: AC35 [9]

COc1cccc(-c2ccc(C3[C@@H]4CN(C(=O)C5CC5)C[C@H]3N4)cc2)c1 (stereo partly specified)
inactive: outcome [11]

COc1ccc(S(=O)(=O)Nc2ccc3c(c2)C(=O)N([C@H](C)CO)C[C@H](C)[C@@H](CN(C)Cc2ccc(Cl)c(Cl)c2)OCCCC[C@@H](C)O3)cc1
inactive: outcome [1] | outcome [10] | outcome [3] | outcome [6] | max activity [8] -37.4% [at 8 µM, stronger effect = lower value] | outcome [4] | outcome [5] | outcome [7]

C[C@@H]1CN([C@H](C)CO)C(=O)c2cc(NC(=O)Nc3ccc(C(F)(F)F)cc3)ccc2O[C@@H](C)CCCCO[C@H]1CN(C)Cc1ccccc1
inactive: outcome [1] | outcome [10] | outcome [3] | outcome [6] | max activity [8] 12% [at 30 µM, stronger effect = lower value] | outcome [4] | outcome [5] | outcome [7]

COc1ccc(-c2ccc3c(c2)[C@@H]2[C@@H](CCN2C(=O)NC2CCCCC2)[C@H](CO)N3C)cc1
inactive: outcome [1] | outcome [10] | outcome [3] | outcome [6]

C[C@@H]1CCCCO[C@H](CN(C)C(=O)Cc2ccccc2)[C@@H](C)CN([C@@H](C)CO)C(=O)c2cc(NC(=O)Nc3ccc(C(F)(F)F)cc3)ccc2O1
inactive: outcome [1] | outcome [10] | outcome [3] | outcome [6] | outcome [4]

C[C@H](CO)N1C[C@H](C)[C@H](CN(C)Cc2ccc(-c3ccccc3)cc2)Oc2ccc(NS(=O)(=O)c3ccc(F)cc3)cc2CC1=O
inactive: outcome [1] | outcome [10] | outcome [3] | outcome [6] | max activity [8] -42.4% | outcome [4] | outcome [5]
